Where a name gives a salt, the structure may show the parent alone. ± gives the uncertainty stated by the source.
These compounds were tested on Caenorhabditis elegans N2 (assay: food intake (mean delta OD600 / animal over 72 h) with 50 uM loxapine co-treatment (OD600 units per animal); higher = more food eaten (less suppression of loxapine-induced hyperphagia)). Conditions: first compound 33 µM, loxapine concentration 50 µM.
Description: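 C. elegans N2 adults (FUDR-sterilised, day 1) in 96-well plates fed gamma-irradiated bacteria. Each library drug (MedChemExpress FDA-approved library) at 33 uM was combined with loxapine at 50 uM. Food intake was measured as bacterial clearance: the change in OD600 from day 1 to 72 h, normalised per animal (mean over 14-21 wells of about 10-12 worms). Drugs flagged for bacterial lysis or sickness were excluded by the authors.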

Question: Which food intake does the source give for `CCCC(=O)Nc1ncnc2c1ncn2[C@@H]1O[C@@H]2COP(=O)(O)O[C@H]2[C@H]1OC(=O)CCC` [bucladesine (calcium salt)] + CN1CCN(C2=Nc3ccccc3Oc3ccc(Cl)cc32)CC1 [loxapine] here?
Answer: 0.022 ± 0.0033

Question: With `CC=CC(=O)N(CC)c1ccccc1C` [crotamiton] + CN1CCN(C2=Nc3ccccc3Oc3ccc(Cl)cc32)CC1 [loxapine] as the compound, how does the food intake read?
Answer: 0.0223 ± 0.002

Question: For `CC(=O)O[C@H]1CC[C@H]2[C@@H]3CCc4cc(O)ccc4[C@H]3CC[C@]12C` [b-estradiol 17-acetate] + CN1CCN(C2=Nc3ccccc3Oc3ccc(Cl)cc32)CC1 [loxapine], which food intake is on record?
Answer: 0.0213 ± 0.0046

Question: `COc1c(N2C[C@@H]3CCCN[C@@H]3C2)c(F)cc2c(=O)c(C(=O)O)cn(C3CC3)c12` [moxifloxacin (hydrochloride)] + CN1CCN(C2=Nc3ccccc3Oc3ccc(Cl)cc32)CC1 [loxapine] was tested. Which food intake did it give?
Answer: 0.0216 ± 0.0034

Question: With `CC(C)C(=O)c1c(C(C)C)nn2ccccc12` [ibudilast] + CN1CCN(C2=Nc3ccccc3Oc3ccc(Cl)cc32)CC1 [loxapine] as the compound, how does the food intake read?
Answer: 0.0243 ± 0.0046

Question: With `CS(=O)(=O)c1ccc([C@@H](O)[C@@H](CO)NC(=O)C(Cl)Cl)cc1` [thiamphenicol] + CN1CCN(C2=Nc3ccccc3Oc3ccc(Cl)cc32)CC1 [loxapine] as the compound, how does the food intake read?
Answer: 0.0228 ± 0.0025

Question: For `COc1ccc(CCN(C)CCCN2CCc3cc(OC)c(OC)cc3CC2=O)cc1OC` [zatebradine] + CN1CCN(C2=Nc3ccccc3Oc3ccc(Cl)cc32)CC1 [loxapine], which food intake is on record?
Answer: 0.0232 ± 0.0027

Question: With `CCCS(=O)(=O)Nc1ccc(F)c(C(=O)c2c[nH]c3ncc(-c4ccc(Cl)cc4)cc23)c1F` [vemurafenib] + CN1CCN(C2=Nc3ccccc3Oc3ccc(Cl)cc32)CC1 [loxapine] as the compound, how does the food intake read?
Answer: 0.012 ± 0.0047

Question: How did the food intake turn out when `CC(C)Cc1ccc(C(C)C(=O)O)cc1` (stereo not given) [ibuprofen] + CN1CCN(C2=Nc3ccccc3Oc3ccc(Cl)cc32)CC1 [loxapine] was run?
Answer: 0.0222 ± 0.0021

Question: With `CCOC(N)=O` [urethane] + CN1CCN(C2=Nc3ccccc3Oc3ccc(Cl)cc32)CC1 [loxapine] as the compound, how does the food intake read?
Answer: 0.0215 ± 0.0029

Question: For `CCN(CC)C(=O)c1cccc(C)c1` + CN1CCN(C2=Nc3ccccc3Oc3ccc(Cl)cc32)CC1 [loxapine], which food intake is on record?
Answer: 0.023 ± 0.0029

Question: For `CN(CCOc1ccc(CC2SC(=O)NC2=O)cc1)c1ccccn1` (stereo not given) [rosiglitazone] + CN1CCN(C2=Nc3ccccc3Oc3ccc(Cl)cc32)CC1 [loxapine], which food intake is on record?
Answer: 0.0226 ± 0.0041

Question: With `C[C@@H]1CCN(C(=O)CC#N)C[C@@H]1N(C)c1ncnc2[nH]ccc12` [tofacitinib (citrate)] + CN1CCN(C2=Nc3ccccc3Oc3ccc(Cl)cc32)CC1 [loxapine] as the compound, how does the food intake read?
Answer: 0.0227 ± 0.0047

Question: For `C1CCN2C[C@@H]3C[C@@H](CN4CCCC[C@@H]34)[C@H]2C1` [(-)-sparteine (sulfate pentahydrate)] + CN1CCN(C2=Nc3ccccc3Oc3ccc(Cl)cc32)CC1 [loxapine], which food intake is on record?
Answer: 0.0235 ± 0.0013

Question: With `CN(C)CCC=C1c2ccccc2C=Cc2ccccc21` [cyclobenzaprine (hydrochloride)] + CN1CCN(C2=Nc3ccccc3Oc3ccc(Cl)cc32)CC1 [loxapine] as the compound, how does the food intake read?
Answer: 0.0221 ± 0.0063

Question: Which food intake does the source give for `CCN(CC)CCOC(=O)c1ccc(N)cc1` [procaine (hydrochloride)] + CN1CCN(C2=Nc3ccccc3Oc3ccc(Cl)cc32)CC1 [loxapine] here?
Answer: 0.0224 ± 0.0034

Question: How did the food intake turn out when `COc1cc(OC)c(C(=O)CCCN2CCCC2)c(OC)c1` [buflomedil (hydrochloride)] + CN1CCN(C2=Nc3ccccc3Oc3ccc(Cl)cc32)CC1 [loxapine] was run?
Answer: 0.0222 ± 0.0028

Question: Which food intake does the source give for `CN1CCCC(n2nc(Cc3ccc(Cl)cc3)c3ccccc3c2=O)CC1` (stereo not given) [azelastine (hydrochloride)] + CN1CCN(C2=Nc3ccccc3Oc3ccc(Cl)cc32)CC1 [loxapine] here?
Answer: 0.0226 ± 0.0035

Question: With `C[C@]12CC[C@@H]3c4ccc(O)cc4CC[C@H]3[C@@H]1CC[C@@H]2OC(=O)CCC1CCCC1` [estradiol (cypionate)] + CN1CCN(C2=Nc3ccccc3Oc3ccc(Cl)cc32)CC1 [loxapine] as the compound, how does the food intake read?
Answer: 0.0224 ± 0.0087

Question: How did the food intake turn out when `Cc1nc(C)c(Cl)c(O)c1Cl` [clopidol] + CN1CCN(C2=Nc3ccccc3Oc3ccc(Cl)cc32)CC1 [loxapine] was run?
Answer: 0.0241 ± 0.0032

Question: How did the food intake turn out when `[F-].[Na+]` [sodium fluoride] + CN1CCN(C2=Nc3ccccc3Oc3ccc(Cl)cc32)CC1 [loxapine] was run?
Answer: 0.0241 ± 0.0018

Question: How did the food intake turn out when `NS(=O)(=O)c1ccc(C(=O)O)cc1` [carzenide] + CN1CCN(C2=Nc3ccccc3Oc3ccc(Cl)cc32)CC1 [loxapine] was run?
Answer: 0.0251 ± 0.0067

Question: Which food intake does the source give for `Nc1nccs1` [aminothiazole] + CN1CCN(C2=Nc3ccccc3Oc3ccc(Cl)cc32)CC1 [loxapine] here?
Answer: 0.0243 ± 0.0035

Question: Which food intake does the source give for `C[C@H](Cn1cnc2c(N)ncnc21)OCP(=O)(O)O` [tenofovir] + CN1CCN(C2=Nc3ccccc3Oc3ccc(Cl)cc32)CC1 [loxapine] here?
Answer: 0.0219 ± 0.0044

Question: For `S=c1nc[nH]c2nc[nH]c12` [6-Mercaptopurine] + CN1CCN(C2=Nc3ccccc3Oc3ccc(Cl)cc32)CC1 [loxapine], which food intake is on record?
Answer: 0.0218 ± 0.0028

Question: `O=C(O)COC(=O)Cc1ccccc1Nc1c(Cl)cccc1Cl` [aceclofenac] + CN1CCN(C2=Nc3ccccc3Oc3ccc(Cl)cc32)CC1 [loxapine] was tested. Which food intake did it give?
Answer: 0.0221 ± 0.0083

Question: With `CN1C2=CC(=O)/C(=N\NC(N)=O)C=C2CC1S(=O)(=O)O` (stereo not given) [carbazochrome (sodium sulfonate)] + CN1CCN(C2=Nc3ccccc3Oc3ccc(Cl)cc32)CC1 [loxapine] as the compound, how does the food intake read?
Answer: 0.0296 ± 0.0057

Question: Which food intake does the source give for `COc1cc(O)c(C(=O)c2ccccc2)cc1S(=O)(=O)O` [sulisobenzone] + CN1CCN(C2=Nc3ccccc3Oc3ccc(Cl)cc32)CC1 [loxapine] here?
Answer: 0.0234 ± 0.0024

Question: `O=C(O)CCCCCCCC(=O)O` [azelaic acid] + CN1CCN(C2=Nc3ccccc3Oc3ccc(Cl)cc32)CC1 [loxapine] was tested. Which food intake did it give?
Answer: 0.0259 ± 0.018

Question: How did the food intake turn out when `CN(CCOc1ccc(CC2SC(=O)NC2=O)cc1)c1ccccn1` (stereo not given) [rosiglitazone (maleate)] + CN1CCN(C2=Nc3ccccc3Oc3ccc(Cl)cc32)CC1 [loxapine] was run?
Answer: 0.0207 ± 0.002

Question: For `O=C1N=C(O)NC1(c1ccccc1)c1ccccc1` [phenytoin (sodium)] + CN1CCN(C2=Nc3ccccc3Oc3ccc(Cl)cc32)CC1 [loxapine], which food intake is on record?
Answer: 0.0233 ± 0.0031

Question: Which food intake does the source give for `CN(C)CCOC(c1ccccc1)c1ccccc1.Cn1c(=O)c2[nH]c(Cl)nc2n(C)c1=O` [dimenhydrinate] + CN1CCN(C2=Nc3ccccc3Oc3ccc(Cl)cc32)CC1 [loxapine] here?
Answer: 0.0239 ± 0.0029

Question: How did the food intake turn out when `COc1ccc(CNc2nc(N3CCC[C@H]3CO)ncc2C(=O)NCc2ncccn2)cc1Cl` [avanafil] + CN1CCN(C2=Nc3ccccc3Oc3ccc(Cl)cc32)CC1 [loxapine] was run?
Answer: 0.023 ± 0.0037

Question: With `CCCc1nn(C)c2c(=O)[nH]c(-c3cc(S(=O)(=O)N4CCN(C)CC4)ccc3OCC)nc12` [sildenafil (citrate)] + CN1CCN(C2=Nc3ccccc3Oc3ccc(Cl)cc32)CC1 [loxapine] as the compound, how does the food intake read?
Answer: 0.024 ± 0.0028

Question: `CO/N=C1\CN(c2nc3c(cc2F)c(=O)c(C(=O)O)cn3C2CC2)CC1CN` (stereo not given) [gemifloxacin (mesylate)] + CN1CCN(C2=Nc3ccccc3Oc3ccc(Cl)cc32)CC1 [loxapine] was tested. Which food intake did it give?
Answer: 0.023 ± 0.0032

Question: Which food intake does the source give for `O=C([O-])c1ccccc1O.[Na+]` [sodium salicylate] + CN1CCN(C2=Nc3ccccc3Oc3ccc(Cl)cc32)CC1 [loxapine] here?
Answer: 0.0224 ± 0.0057

Question: Which food intake does the source give for `CCOC(=O)[C@H](CCc1ccccc1)N[C@@H](C)C(=O)N1Cc2ccccc2C[C@H]1C(=O)O` [quinapril (hydrochloride)] + CN1CCN(C2=Nc3ccccc3Oc3ccc(Cl)cc32)CC1 [loxapine] here?
Answer: 0.0212 ± 0.003

Question: `Cc1nc(C(=O)NCC(=O)O)c(O)c2ccc(Oc3ccccc3)cc12` + CN1CCN(C2=Nc3ccccc3Oc3ccc(Cl)cc32)CC1 [loxapine] was tested. Which food intake did it give?
Answer: 0.0228 ± 0.0037

Question: For `CN(Cc1cnc2nc(N)nc(N)c2n1)c1ccc(C(=O)N[C@@H](CCC(=O)O)C(=O)O)cc1` [methotrexate] + CN1CCN(C2=Nc3ccccc3Oc3ccc(Cl)cc32)CC1 [loxapine], which food intake is on record?
Answer: 0.0222 ± 0.0022

Question: How did the food intake turn out when `O=c1n(CCCN2CCN(c3cccc(Cl)c3)CC2)nc2ccccn12` [trazodone (hydrochloride)] + CN1CCN(C2=Nc3ccccc3Oc3ccc(Cl)cc32)CC1 [loxapine] was run?
Answer: 0.0285 ± 0.035
